Screening results from PubChem BioAssay.
PINK1 expr mod – modulators of PINK1 expression; PINK1 immunofluorescence, high-content cytometry, 24 h; Potency, µM (series often up to 76.6 µM), usual class: activators; hit rate 0.2% among 410,000; active means well fitted activation curve with a large enough effect; inconclusive means small, poorly fitted or top-dose-only effect; cell line not stated here; further: nearly all actives have a fitted effect of over 65% in size
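Fluorescence from anti-PINK1 antibody, together with nuclear and cell stains, was scanned on a laser-scanning cytometer. Before staining, stable-line cells were incubated 24 hours with compounds at 5 concentrations; primary antibody 12 h at 10 degrees C.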
ATXN2 expr inh – ATXN2 expression inhibition. Potency, µM (doses to about 57 µM), most hits filed as inhibitors. AID 1745845. hit rate 0.72% among 360,000. HEK-293 ATXN2-luciferase reporter, luminescence, 24 h; further: nearly all actives have a fitted effect of over 55% in size
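qHTS (up to 57 uM final) was run with 24 h compound exposure of reporter cells at 37 °C. Each well was multiplexed: SteadyGlo luminescence measured ATXN2-luciferase expression after a fluorogenic Gly-Phe-AFC viability readout (25 uM final).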
SW480 rereplic – induces DNA re-replication in SW480 colon adenocarcinoma cells; SW480 DNA re-replication, Hoechst DNA content imaging, 48 h; Potency, µM (series often up to 46.1 µM), hits mostly activators; hit rate 1.8% among 340,000; further: nearly all actives have a fitted effect of over 55% in size
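Cells (250 per well) received 23 nL compound or DMSO by pin tool and were kept 48 hr at 37 C, 5% CO2. Nuclei were then stained with Hoechst for 40 min and scanned for DNA content.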
MCF10A rereplic – induces DNA re-replication in MCF 10a normal breast cells | AID 624296 | hit rate 2.9% among 350,000 | Potency, µM (doses to about 46.1 µM), hits mostly activators | MCF 10A DNA re-replication, Hoechst nuclear intensity, 48 h; further: nearly all actives have a fitted effect of over 50% in size
IL-1B inflam inh – blocks inflammasome-driven IL-1 beta release; THP-1 LPS/ATP IL-1B secretion, AlphaLISA, 16 h; hits give low values; activity change, % at 57.5 µM; hit rate 4.7% among 360,000; in the data active means activity change below about -50%; inconclusive means mostly about -30% to -49%
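Secreted IL-1B measured by AlphaLISA bead assay after 16 h compound exposure of THP-1 cells; compounds (final up to 57.5 uM) added 1 h before LPS (250 ng/mL) and ATP (1.25 mM) stimulation; lower signal means less secretion.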
ATXN viability – cell viability loss in ATXN counter-screen; AID 651635; S2 cells (HEK-293 line with an ATXN2-luciferase reporter) viability, CellTiter-Fluor protease fluorescence, 24 h; Potency, µM (titrated, usually from 56.7 µM), hits mostly cytotoxic; hit rate 0.49% among 400,000; further: nearly all actives have a fitted effect of over 40% in size
Numbers stand for hits; – = inactive; ? = inconclusive; · = no result shown; [ ] = remark or other dose. An excerpt weighted towards active compounds, which were near 7.1% of everything screened. Unless noted, the call rests on the fitted dose curve; in most records, active means well fitted curve in the direction sought with a large enough effect; inconclusive means small, poorly fitted or top-dose-only effect, or another doubt; inactive means no such curve, though single readings can be large; an effect the other way counts as inactive or inconclusive.

SMILES	PINK1 expr mod	ATXN2 expr inh	SW480 rereplic	MCF10A rereplic	IL-1B inflam inh	ATXN viability
Cc1nc(C)c(C(=O)NCc2nc(-c3cccc(NC(=O)c4ccccn4)c3)oc2C)s1	–	·	·	·	·	?
CCC(C)(C)n1nnnc1C(c1cccs1)N1CCCCC1 (centres undefined)	–	·	–	–	–	–
Cc1c([N+](=O)[O-])cnc(Sc2ccccc2)c1[N+](=O)[O-]	–	·	?	?	–	14µM
COC(=O)c1cc2sc(Cl)cc2n1CC(=O)Nc1ccc(OC)c(OC)c1OC	?	–	–	26µM	–	–
Cc1cccc(CNC(=O)c2ccc(N3Cc4ccccc4Oc4ncccc43)s2)c1	–	·	·	·	·	·
CN(C)CCN(C(=O)c1ccc(C(=O)c2ccccc2)cc1)c1nc2cc3c(cc2s1)OCCO3	–	–	–	–	–	–
COC(=O)c1sc(NC(=O)COc2cccc3ccccc23)nc1C	–	–	–	18µM	–	?
COc1ccc(OC)c(NC(=O)CSc2cn(CC(=O)N3CCCCCC3)c3ccccc23)c1	–	·	·	·	·	·
O=C(NC1=NCCS1)c1cccc(S(=O)(=O)N2CCOCC2)c1	–	–	–	–	–	–
Cc1cccc(N2CCN(C(=S)Nc3ccc4nc(N5CCOCC5)cc(C)c4c3)CC2C)c1 (centres undefined)	–	–	?	12µM	–	–
Cc1ccc(S(=O)(=O)N2CCOCC2)cc1C(=O)Nc1ccc(N2CCCCCC2)cc1	–	–	–	?	-53	–
COc1cccc(N2CCN(C(=O)c3cnc4c(-c5ccccc5)c(C)nn4c3C)CC2)c1	–	·	·	·	·	·
Cc1ccc(CNC(=O)C2CC(c3cc(C(F)(F)F)cc(C(F)(F)F)c3)=NO2)o1 (centres undefined)	–	–	?	9.2µM	–	–
CCCCCn1c(CCCNC(=O)c2ccccc2)nc2ccccc21	–	?	·	·	·	?
COC(=O)[C@@]12CCCCN1[C@H](c1ccc(-c3ccc4c(c3)OCO4)cc1)[C@H]1C(=O)N(C)C(=O)[C@H]12	–	–	–	3.66µM	–	?
COc1ccc(C(=O)c2ccc3oc(-c4ccc(OC)cc4)c(C#CCCO)c3c2)cc1	–	–	–	–	–	–
CCn1c(Cn2nnc(-c3ccccc3)n2)nnc1SCC(=O)Nc1cccc(C(C)=O)c1	–	–	?	20.6µM	?	–
CC(C)OCCCNC(=O)c1cccc2c1C(=O)c1ccc(Cl)cc1S2(=O)=O	–	–	–	–	-77	?
O=C(O)c1ccc2c3c(ncnc13)-c1ccccc1C2=O	–	?	?	2.31µM	–	–
CCOC(=O)C(C(=O)OCC)C1OC(=O)c2cc3c(cc21)C(=O)OC3C(C(=O)OCC)C(=O)OCC (centres undefined)	–	–	–	?	-98	–
CCN(CC)c1ccc(N=Nc2nn(C)c(C)c2[N+](=O)[O-])cc1	–	–	–	–	–	12.6µM
COc1ccc(S(=O)(=O)Nc2cc3c(cc2NCc2ccccc2)n(C)c(=O)n3C)cc1	–	–	·	·	·	–
CCS(=O)(=O)N1CC(CC#N)(n2cc(-c3ncnc4[nH]ccc34)cn2)C1	·	–	·	·	·	·
COc1cc(OC)cc(-c2nnc(NC(=O)CCS(=O)(=O)c3ccc(C)cc3)o2)c1	–	–	?	4.61µM	–	–
CCC(C)NC(=O)CCc1nnc2ccc(N3CCC(C)CC3)nn12 (centres undefined)	–	–	–	–	–	–
SMILES	PINK1 expr mod	ATXN2 expr inh	SW480 rereplic	MCF10A rereplic	IL-1B inflam inh	ATXN viability
CNC(=S)NN=C(C)CCCC(C)=NNC(=S)NC	–	11µM	0.41µM	–	-105	?
C[C@]12c3[nH]c4ccccc4c3CCN1C(=O)C(CC(=O)NCC13CC4CC(CC(C4)C1)C3)C[C@@H]2C(=O)N1CCOCC1 (some centres undefined)	–	–	–	–	–	–
CCc1ccc2nc(N=C(N)N)nc(C)c2c1	–	?	–	–	-91.3	?
COc1ccc(CNC(=O)CCc2nc(-c3ccc(C)cc3)no2)c(OC)c1	–	–	·	·	·	–
CS(=O)(=O)c1ccc(C(=O)OCc2nnc(-c3ccc(Cl)cc3)o2)cc1[N+](=O)[O-]	–	?	?	3.7µM	-77	·
CCC(=O)Nc1c(C#N)c2nc3ccccc3nc2n1-c1ccc(C)cc1	–	–	?	23.1µM	–	·
CN(C)c1nc(=NCc2ccco2)ss1	–	·	–	21µM	-89	0.1µM
CCOC(=O)C(C)NC(=O)CCc1nnc2ccc(N3CCC(C)CC3)nn12 (centres undefined)	–	·	–	26µM	-97	?
C(=Nc1ccc(/C=C/c2ccnc3ccccc23)cc1)c1ccco1	–	·	·	·	·	·
C=CCOC(=O)c1[nH]c2c(c1C)C(=O)CC(c1ccco1)C2 (centres undefined)	–	–	0.184µM	?	–	?
CCn1c(-c2ccccc2F)nc2cc(C(=O)NCC3CCOCC3)cc(NC(C)=O)c21	–	·	·	·	·	–
COc1ccc(-c2[nH]nc3oc(=O)c(CCO)c(C)c23)cc1	–	–	–	–	-84	–
COc1ccc(C2Nc3ccccc3C(=O)N2Cc2ccco2)cc1OC (centres undefined)	–	·	·	·	·	·
Cc1cc(NC(=O)c2ccc(Br)o2)ccc1NC(=O)c1ccco1	–	–	–	–	·	–
CC1=C(C(=O)Nc2cc(C(=O)N3CCC(C)CC3)ccc2C)SCCO1	–	–	?	–	–	–
CCOC(=O)/C(=N/Nc1ccccc1)Sc1nnc(CCc2ccccc2)n1-c1ccccc1	–	–[11.3 µM]	–	–	-73	–
O=c1c2c(nc3c(-c4ccc(Cl)cc4)c[nH]n13)CCCC2	?	15.8µM	–[9.22 µM]	–	–	?
CCC(Nc1ccc(-c2nc(-c3ccco3)no2)cc1[N+](=O)[O-])c1ccccc1 (centres undefined)	–	–	·	·	·	–
CCCOCc1ccc(O)c2ncccc12	–	?	5.8µM	–	–	–
O=[N+]([O-])c1cc(-c2nc(-c3ccccc3)no2)ccc1N1CCN(c2ccccc2)CC1	–	–	·	·	·	?
CC(=O)c1sc(-c2ccccc2)cc1NS(=O)(=O)c1ccccc1	–	–	–	–	·	·
CCN(C(=O)CSc1nc2ccccc2n1CC(=O)NCc1ccc(OC)cc1)c1ccccc1	–	–	·	·	·	–
CCOC(=O)CN1C(=O)S/C(=C/c2cccc([N+](=O)[O-])c2O)C1=O	–	–	–	–	?	–
CC(=O)c1c(NCCc2ccccc2)nc(=S)n(-c2ccccc2)c1C	–	–	–	?	-101	?
O=C(Cn1cc(S(=O)(=O)Cc2ccc(F)cc2)c2ccccc21)NCCc1ccccc1	–	·	·	·	·	·
COc1cccc(/C=C2\SC(=O)N(CC(=O)NC3C=CS(=O)(=O)C3)C2=O)c1 (centres undefined)	–	·	–	–	-99	?
CCOC(=O)c1cc(CC)sc1NC(=O)C1CC(=O)NN1Cc1ccccc1 (centres undefined)	–	–	–	–	-60	–
CO/N=C(/C(=O)N[C@@H]1C(=O)N2C(C(=O)[O-])=C(C[n+]3ccn4ncccc43)CS[C@H]12)c1nsc(N)n1	·	–	·	·	·	–
Cc1ccc(C2C3=C(CC(C)(C)CC3=O)NC3=C2C(=O)c2ccccc23)cc1 (centres undefined)	–	–	–	–	-57.3	?
CCC1(c2ccc(F)cc2)NC(=O)N(CC(=O)NCc2ccc(F)cc2)C1=O (centres undefined)	–	–	–	–	–	–
